Screening data: PubChem, The Scripps Research Institute Molecular Screening Center
Shown are actives, neighbours in structure and some others; about 1.1% of the full set was active somewhere.
MOR-DOR inv ag = inverse agonists of MOR-DOR heterodimerization, primary screen, cell-based, luminescence | Mu-type opioid receptor (Homo sapiens) + Delta-type opioid receptor (Homo sapiens), … | cell-based MOR-DOR heterodimer luminescence, inverse agonism | inhibition, % at 9.3 µM | hit rate 0.21% among 340,000; in the data active means inhibition above about 22%, passing the limit was not always enough
Target sequence (P35372 whole entry, looked up): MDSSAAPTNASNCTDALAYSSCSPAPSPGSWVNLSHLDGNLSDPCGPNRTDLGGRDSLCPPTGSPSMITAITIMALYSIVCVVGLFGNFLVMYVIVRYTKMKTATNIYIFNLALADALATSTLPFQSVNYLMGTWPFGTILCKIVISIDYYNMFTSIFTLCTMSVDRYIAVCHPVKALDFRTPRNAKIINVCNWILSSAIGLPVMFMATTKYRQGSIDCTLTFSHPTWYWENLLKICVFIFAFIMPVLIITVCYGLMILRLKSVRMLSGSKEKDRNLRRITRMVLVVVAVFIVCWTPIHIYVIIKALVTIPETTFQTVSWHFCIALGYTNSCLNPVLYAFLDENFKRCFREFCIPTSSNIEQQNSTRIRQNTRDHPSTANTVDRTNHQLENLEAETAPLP
Target sequence (P41143 whole entry, looked up): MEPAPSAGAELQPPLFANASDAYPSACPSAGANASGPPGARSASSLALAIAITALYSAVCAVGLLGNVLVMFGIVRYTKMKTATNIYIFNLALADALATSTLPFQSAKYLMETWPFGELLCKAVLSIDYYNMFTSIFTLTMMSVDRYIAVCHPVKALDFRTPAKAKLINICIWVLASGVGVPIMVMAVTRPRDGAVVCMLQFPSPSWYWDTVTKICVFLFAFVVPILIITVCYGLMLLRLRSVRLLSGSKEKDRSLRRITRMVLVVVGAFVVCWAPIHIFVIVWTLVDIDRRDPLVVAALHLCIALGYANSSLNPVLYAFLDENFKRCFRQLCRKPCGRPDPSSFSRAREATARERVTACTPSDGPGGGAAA
HTR5A ag ctr = HTR5A agonists in luminescence cell assay, primary screen, counter-screen for OPRM1-OPRD1 heterodimer agonist project, full-deck HTS; AID 504692, 2011; activation, % at 9.3 µM; hit rate 0.61% among 340,000; 5-hydroxytryptamine receptor 5A (Homo sapiens), P47898; cell-based; in the data active means activation mostly above about 9.5%, no sharp cut-off; inactive means mostly below about 7.6%
HTR5A inv ag = HTR5A inverse agonists in luminescence cell assay, primary screen, counter-screen for OPRM1-OPRD1 heterodimer inverse agonist project, full-deck HTS; inhibition, % at 9.3 µM; HTR5A cell line, inverse agonism; 5-hydroxytryptamine receptor 5A (Homo sapiens), P47898; hit rate 0.083% among 340,000; in the data active means inhibition mostly above about 23%, no sharp cut-off; inactive means mostly below about 18%
OPRM1-OPRD1 ag = agonists of OPRM1-OPRD1 heterodimerization, primary screen, cell-based, luminescence; cells; hit rate 0.3% among 340,000; AID 504326, 2011; activation, % at 9.3 µM; Mu-type opioid receptor (Homo sapiens) + Delta-type opioid receptor (Homo sapiens), …; in the data active means activation above about 18%
Of the large screens only hits and unclear results are named; the others gave an inactive call.

COc1ccc(NS(=O)(=O)c2cc(C(=O)O)ccc2C)cc1	HTR5A ag ctr 12
CCc1c(C)c2ccc(OCC(=O)NCC3CCC(C(=O)O)CC3)cc2oc1=O (centres undefined)	none
CCSc1nnc2c(n1)OC(C)(C)Nc1ccccc1-2	none
S=c1[nH]c(-c2ccccc2)cs1	HTR5A ag ctr 10
COc1ccc(C(=O)N[C@H](C(=O)NCCc2ccc3c(c2)OCCO3)C(C)C)cc1	none
O=C(Nc1nc(-c2cccs2)cs1)c1ccc(Cl)s1	HTR5A ag ctr 14
CC(C)Oc1ccc(C(=O)Nc2ccc(Cl)c(S(=O)(=O)Nc3ccc(Cl)cc3)c2)cc1	HTR5A ag ctr 12
Cc1ccc2c(c1)N(C(=O)CCC(=O)NCCCN1CC(C)CC(C)C1)CCO2 (centres undefined)	none
Cc1ccc(S(=O)(=O)N(C)C)cc1NC(=O)COC(=O)/C=C/c1cnc2ccccc2n1	HTR5A ag ctr 14
CCCCOc1ccc(CSCCNC(=S)Nc2ccccc2)cc1	HTR5A ag ctr 14
Cc1ccc(S(=O)(=O)N2CCC(C(=O)N3CCC3)CC2)cc1	none
N#Cc1ccccc1S(=O)(=O)N1CCN(C(=O)Cc2coc3cc(O)ccc23)CC1	none
COc1cccc(C=NNc2nc3ccccc3s2)c1OC	HTR5A ag ctr 9.7
CCCCS(=O)(=O)/C=C\C=C/S(=O)(=O)CCCC	MOR-DOR inv ag 37
CCOc1ccccc1OCC(=O)Nc1cc(C)on1	none
CC(C)N(CC(N)=O)C(=O)c1sc2cc(F)ccc2c1Cl	HTR5A ag ctr 13
CCC1Nc2ncnc(N3CCN(c4ccccc4)CC3)c2N(Cc2ccc(OC)cc2)C1=O (centres undefined)	MOR-DOR inv ag 57, HTR5A inv ag 52
CN(Cc1ccc(Cl)cc1)C(=O)CNC(=O)C12CC3CC(CC(C3)C1)C2	none
CCC1Nc2ncnc(N3CCN(c4ccccc4)CC3)c2N(Cc2ccc(Br)cc2)C1=O (centres undefined)	MOR-DOR inv ag 79, HTR5A inv ag 79
O=C(O)CCC(=O)N1CCN(Cc2ccc3c(c2)OCO3)CC1	HTR5A ag ctr 12
Nc1c(NC=O)c(=O)n(Cc2ccccc2)c(=O)n1Cc1ccccc1	none
Cn1c(CNC(=O)c2ccccc2F)nnc1SCC(=O)N1CCN(c2ccccc2)CC1	HTR5A ag ctr 12
NC(=O)c1ccccc1OCC(=O)c1ccc(Cl)cc1	none
CC1Oc2ccccc2N(CC(=O)Nc2ccc(F)cc2)C1=O (centres undefined)	HTR5A ag ctr 11
CCN1CCN(c2ccc(NC(=O)c3ccc4c(c3)[nH]c(=O)n4Cc3ccc(F)cc3)cc2)CC1	HTR5A ag ctr 12
COc1ccc(CN2C(=O)C(C)Nc3ncnc(N4CCN(c5ccccc5)CC4)c32)cc1 (centres undefined)	MOR-DOR inv ag 50, HTR5A inv ag 42
COc1ccccc1-n1c(=S)[nH]c2c(sc(=S)n2-c2ccccc2)c1=O	none
O=C1C(Cc2ccccc2)Nc2ncnc(N3CCN(c4ccccc4)CC3)c2N1Cc1ccc(Br)cc1 (centres undefined)	MOR-DOR inv ag 68, HTR5A inv ag 59
Cc1ccc(NC2=C/C(=N\S(=O)(=O)c3cccs3)c3ccccc3C2=O)c(C)c1	OPRM1-OPRD1 ag 22
Cc1ccc(NC(=O)CCCSc2nc3ccccc3[nH]2)cc1	none
CCOC(=O)c1ccc(N=c2scc(C)n2CC)cc1	HTR5A ag ctr 13
O=C(Cn1c(=O)n(CC(=O)N2CCCCC2)c(=O)c2sccc21)NCc1ccccc1	none
Cc1cccc(N(Cc2ccccc2)C(=O)CCl)c1	HTR5A ag ctr 65, OPRM1-OPRD1 ag 67
Cc1cccnc1NC(=O)C1CCCN1S(=O)(=O)c1ccc(Cl)cc1 (centres undefined)	none
CCCN(Cc1nnc(-c2cccs2)o1)C(=O)c1cccc(S(=O)(=O)N2CCOCC2)c1	none
CC(C)Oc1ccccc1-c1nc(SCC(=O)O)n[nH]1	HTR5A ag ctr 12
O=C(CSc1nnc(-c2ccccc2)n1-c1ccc(Cl)cc1)N/N=C/c1ccccc1C(=O)O	HTR5A ag ctr 12
CN(C(=O)COC(=O)C12CC3CC(CC(Cl)(C3)C1)C2)c1ccccc1	HTR5A ag ctr 11
C=CCNc1nc(-c2ccc(O)c(C(N)=O)c2)cs1	none
Cc1cc(/C=C2\SC(=O)N(C)C2=O)c(C)n1-c1ccc(O)cc1	none
CC1CCCN(CCCNC(=O)c2cc3c(s2)-c2ccccc2OC3)C1 (centres undefined)	HTR5A ag ctr 11
O=C(N/N=C1\CCCc2ccccc21)c1ccccc1Cl	none
CCCCCOC(=O)Cn1c(=O)oc2ccccc21	none
CC(C)(C)C#CCn1c(/C=[N+](\[O-])C2CCCCC2)nc2ccccc21	none
CCOC(=O)C1Oc2ccccc2C(c2cccc3ccccc23)=C1C(=O)OC (centres undefined)	none
O=[N+]([O-])c1cc([N+](=O)[O-])c2cc3ccccc3nc2c1	none
Clc1ccccc1CSc1cc2c(nn1)-c1ccccc1CC2	none
CC(C)CCN(C(=O)CCSc1ccc(F)cc1)c1c(N)n(Cc2ccccc2)c(=O)[nH]c1=O	none
O=C(COc1ccc2ccc(=O)oc2c1)OCc1ccccc1	HTR5A ag ctr 12
Cc1ccccc1NC(=O)Cc1nc(COC(=O)C(C)C)cs1	none
CC(C)(C)c1cc(=O)[nH]c(SCc2ccccc2Cl)n1	HTR5A ag ctr 12
COc1cc(F)c(C2=CC(=O)C[C@H](c3ccc(Cl)cc3)C2)cc1F	none
CCOC(=O)c1cc2c(s1)-c1c(C)cccc1OC2	none
CC(=O)Nc1ccc(C2(c3ccc(NC(C)=O)cc3)C(=O)Nc3ccccc32)cc1	none
COc1ccc(/C=N/NC(=O)c2ccc(COc3ccccc3Cl)o2)cc1	none
Cc1noc(C)c1C(=O)Nc1cc(S(=O)(=O)N2CCCCC2)ccc1N(C)C	none
CCOc1cc(N2CCOCC2)c(OCC)cc1NC(=O)CN1CCC(Cc2ccccc2)CC1	HTR5A ag ctr 12
CCn1c(C)nc2cc(C(=O)N/N=C(\C)c3ccc(N4CCOCC4)cc3)ccc21	none
O=C(NNC(=S)Nc1ccc(Br)cc1)c1ccccc1	none
CC(C)c1cc(C(=O)N2CCCC(N3CCN(c4ccc(F)cc4)CC3)C2)n(C)n1 (centres undefined)	HTR5A ag ctr 10
CCn1c(SCC(=O)Nc2cc(C)on2)nc2sc3c(c2c1=O)CCCC3	HTR5A ag ctr 21, OPRM1-OPRD1 ag 26
CCc1cc2c(COC(=O)c3cccc(NS(C)(=O)=O)c3)cc(=O)oc2cc1O	HTR5A ag ctr 12
COc1c2ccoc2c(OC(C)=O)c2oc(C)cc(=O)c12	HTR5A ag ctr 9.8
Cc1ccc(CCNC(=O)C2CCC(=O)N2Cc2ccc(F)cc2)cc1 (centres undefined)	none
Cc1cc(C)n(-c2ccc(C(=O)NC(C)C)cc2)n1	none
Cc1ccc2oc(=O)c3cnn(CC(=O)N4CCCc5ccccc54)c3c2c1	HTR5A ag ctr 14
COc1ccc(C)cc1NC(=O)CSc1nnc(-c2cc3cccc(OC)c3o2)n1N	HTR5A ag ctr 13
COc1cc(C)ccc1OCCOCCOc1cccc2ccc(C)nc12	HTR5A ag ctr 8.7
